Assay outcomes: PubChem, several laboratories
L major viab: Leishmania major promastigote growth inhibition, primary screen; hit rate 9% among 200,000; inhibition, % at 10 µM; AID 1063, 2008; Leishmania major promastigotes, resazurin fluorescence viability; in the data active = inhibition above about 50%;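 also: promastigotes grown with compound for 44 hours at 28 °C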
Autophagy mod: autophagy modulators in MEF cells, primary screen, imaging, high-content, MEF GFP-LC3 | AID 463193, 2010 | calls only at 10 µM (by protocol) | MEF GFP-LC3 puncta imaging; test concentration mostly 10 µM | hit rate 0.98% among 190,000;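 active = percentage of spot-positive cells more than 3 SD above its plate mean, without a fluorescence outlier flag or 80% toxicity; inconclusive = no clear call, values can overlap the other calls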;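 also: spot-positive cell cutoff set from DMSO-treated cells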
HCT116 bCat-KO: primary screen for growth suppressors in beta-catenin knockout HCT116 cells (colon tumor, human). HCT116 beta-catenin knockout viability, CellTiter-Glo, 60 h; hits give low values. viability, % at 10 µM. hit rate 1.5% among 140,000;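 active = viability at or under a set limit, the compound median less 4 SD, cut at about 6% in these data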;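 also: 0% = Hyamine 1622 control at 20 µM and 100% = untreated cell control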
PTEN del growth: growth suppression of PTEN-null HCT116, primary screen, cell-based, CellTiter-Glo; HCT116 PTEN-null viability, 60 h; hits give low values; viability, % at 10 µM; hit rate 1.2% among 140,000; AID 827, 2007;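 active = viability at or below a set limit, 4 SD under the median of all tested compounds, cut at about 3.7% in these data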;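 also: PTEN knockout HCT116 line with beta catenin targeted HCT116 as companion control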
Ins promoter up: insulin promoter activators in MIN6 cells, imaging, high-content screening, mouse beta cells; MIN6 insulin promoter-GFP reporter; hits give high values; z-score at 5 µM; hit rate 0.3% among 190,000; AID 1625, 2009;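 active = z-score above 3 at 5 µM with at least 500 cells counted in the well; inconclusive = wells under 500 cells, flagged as cytotoxic or low count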
INS promoter inh: inhibitors of insulin promoter-driven GFP, primary screen, imaging, TRM-6 cells (human fetal islet line), eGFP reporter, cell count. hit rate 0.9% among 130,000. inhibition, % at 2 µM. reporter expression induced with tamoxifen;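 active = inhibition above the mean plus 3 SD, with well images judged a real hit on visual review, cut at about 60% in these data, passing the limit was not always enough; inconclusive = inhibition over the cutoff but images rejected on review; inactive = inhibition not above the cutoff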
* hit, by the source's call; i = inactive; ? = inconclusive; . = not tested or not shown; + = active, no number. Sampled rows, rich in hits. Any-hit rate of the full collection: about 9.6%.

SMILES | L major viab | Autophagy mod | HCT116 bCat-KO | PTEN del growth | Ins promoter up | INS promoter inh
CC(CNCC1CCCO1)COc1cccc2ccccc12 (centres undefined) | 80* | i | 52 | 48 | -4.3 | -59
Cn1c(-c2c(N)n(CCCc3ccccc3)c3nc4ccccc4nc23)nc2ccccc21 | 98* | + | 53 | 43 | 0.57 | -28
Cc1cc2cc(CN(Cc3nnnn3C3CCCCC3)CC3CCCO3)c(=O)[nH]c2cc1C (centres undefined) | 82* | i | 62 | 62 | 0.76 | 3
COc1ccc(CCNC(=O)c2ccc(CNS(=O)(=O)c3ccccc3)cc2)cc1OC | 70* | i | 88 | 91 | 0.68 | -23
COc1cc2c(cc1NC(=S)NC(=O)/C=C/c1ccc(OC)c(OC)c1)oc1ccccc12 | 46 | i | 85 | 95 | 0.09 | 24
O=c1c2ccccc2[nH]c(=S)n1Cc1ccc2c(c1)OCO2 | 3 | i | . | . | 1.2 | .
O=c1[nH]c(N2CCCCC2)nc2c1CCCC2 | 7 | i | 106 | 101 | 0.44 | 28
NC(=O)C[n+]1ccc(/C=N/O)cc1 | -4 | + | . | . | 0.22 | 57
CC(C)C(c1nnnn1C1CCCCC1)N1CCc2ccccc2C1 (centres undefined) | 67* | i | 88 | 95 | 0.45 | 7
CN(C)C(=O)c1c(-c2ccccc2)oc2ccc(O)cc12 | -6 | i | 98 | 102 | . | .
COc1ccccc1NC(=O)Nc1ccc(Cl)c(S(=O)(=O)Nc2ccccc2OC)c1 | 99* | i | 76 | 64 | 1.1 | -14
CC1=NN(c2ccccc2)C(=O)/C1=C\c1ccc(Br)s1 | 54* | i | 83 | 91 | . | .
Cc1ccc(/C(=N\O)c2oc3c(C)c4oc(=O)cc(C)c4cc3c2C)cc1 | 49 | i | 2.0* | 2.6* | ? | ?
CCN(CC)S(=O)(=O)c1cccc(C(=O)N/N=C/c2cc(OC)c(O)c(OC)c2)c1 | -8 | i | 89 | 87 | 0.64 | .
CC(CCN(C)C)OC(=O)c1ccc(C(C)c2ccccc2)o1 (centres undefined) | 100* | i | 99 | 80 | -0.6 | .
CC(NCC(O)COc1ccc(S(=O)(=O)N2CCOCC2)cc1)c1ccccc1 (centres undefined) | 31 | i | . | . | -0.57 | .
CSc1ccc(/C=c2\s/c(=C\C(=O)C(C)(C)C)n(CC(=O)NCCC3=CCCCC3)c2=O)cc1 | 0 | + | 68 | 58 | -0.59 | -15
O=C(C1=C[C@H](c2csc3ccccc23)C[C@H](OCc2ccc(CO)cc2)O1)N1CCOCC1 | 5 | i | . | . | 0.18 | .
Cc1nn(CC(=O)OCC(=O)Nc2c(C(C)C)cccc2C(C)C)c(C)c1[N+](=O)[O-] | 51* | i | 91 | 89 | 0.17 | -4
COc1ccc(OCCOCC(O)CN2CCOCC2)cc1 (centres undefined) | -4 | i | 100 | 105 | 0.09 | 33
CCC1CCCCN1C(=O)CSc1nnc(-c2ccc(Cl)cc2)o1 (centres undefined) | 2 | i | 70 | 70 | -0.09 | .
C=CCOC(=O)C1=C(C)NC2(O)c3ccccc3C(=O)C12O (centres undefined) | -9 | i | 90 | 96 | -0.05 | .
CC1=NNC(=O)/C1=C\c1cn(-c2ccccc2)nc1-c1ccccc1 | 100* | i | . | . | 1.2 | .
CCN(CC)S(=O)(=O)c1ccc(C(=O)C(C#N)c2ccccn2)cc1 (centres undefined) | -2 | i | 110 | 102 | 0.81 | 73*
COc1cccc(Sc2ccccc2CN(C)C)c1 | 6 | i | 83 | 86 | . | 29
SMILES | L major viab | Autophagy mod | HCT116 bCat-KO | PTEN del growth | Ins promoter up | INS promoter inh
Cc1ccc(NC(=O)CN(C)S(=O)(=O)c2cccs2)cc1C | -1 | i | 95 | 92 | 0.73 | -8
Cc1cc(N=Nc2ccccc2)c(NCC(O)C(O)C(O)CO)cc1C (centres undefined) | -1 | i | . | . | -0.39 | 82*
COCCNC(=O)C(c1ccc(C)o1)N(C(=O)Cn1nnc2ccccc21)c1ccccc1 (centres undefined) | 12 | i | . | . | 0.18 | .
CCc1ccc2[nH]c(=O)c(CN(CCCN3CCOCC3)C(=O)Nc3ccccc3)cc2c1 | 21 | i | 61 | 56 | -1.6 | .
C=CCn1c(=O)c2c3c(sc2n2c(Nc4ccccc4)nnc12)CCCC3 | 52* | i | 68 | 61 | -0.1 | -9
CCC(CC)NC(=O)/C=C/c1ccccc1Cl | 40 | i | 84 | 81 | -0.78 | -19
